Experimental data: PubChem BioAssay
Active and inactive are the calls of the source. Unless noted, the rule behind the calls is not given here.

Assays:
[1] = resazurin metabolic signal in HepG2 cells – cell-based, resazurin fluorescence, 24 h, PK04 Diversity Set, profiling panel (AID 1172); details: HepG2 viability, higher = more signal; note: test concentration not given here
[2] = budding yeast growth changes without added modifier – OD600, strain BY4716, 24 h, basal condition, primary screen (AID 1173); details: S. cerevisiae BY4716 growth, OD600, 24 h; higher = more signal, called active from +8 up or from −8 down
[3] = viability profiling in MM1S myeloma cells – cell-based, resazurin fluorescence, basal, 24 h, PK04 Diversity Set, profiling panel (AID 1174); details: higher = more signal, called active from +8 up or from −8 down;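 note: MM1S multiple myeloma cell line; test concentration not given here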
[4] = molecular target: Dihydroorotate dehydrogenase (quinone), mitochondrial (Plasmodium falciparum (isolate 3D7)) (UniProt Q08210); assay: inhibition of P. falciparum DHODH – biochemical, C-terminal His tag, absorbance 600 nm, primary screen (AID 1175); details: PfDHODH enzyme, DCIP absorbance 600 nm; higher = more signal, called active from +8 up or from −8 down;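 note: recombinant parasite enzyme with a five histidine tag at its C terminus; test concentration not given here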
[5] = inhibition of PAO1 biofilm formation – strain PAO1, LB-PBS medium, absorbance 600 nm, primary screen (AID 1176); note: test concentration not given here; details: P. aeruginosa PAO1 growth/biofilm, A600, 12 h; higher = more signal
[6] = growth modulation of vineyard yeast isolate – strain RM11-1a, OD600, basal, 24 h, primary screen (AID 1177);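 note: cultures grown under basal conditions with no added stressor; test concentration not given here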; details: S. cerevisiae RM11-1a growth, OD600, 24 h; higher = more signal, called active from +8 up or from −8 down
[7] = growth of efflux-deficient E. coli DRC39 – strain DRC39, OD650, 24 h, E. coli filamentation inducers, primary screen (AID 1178);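 note: growth measured as culture turbidity by optical density at 650 nm; test concentration not given here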; details: E. coli DRC39 acrAB, higher = more signal, called active from +8 up or from −8 down
[8] = growth of efflux-deficient E. coli DRC39 – strain DRC39, OD650, 48 h, E. coli filamentation inducers, primary screen (AID 1179);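 note: screen aims at cell division blockers that make cells filament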; details: E. coli DRC39 delta-acrAB growth, higher = more signal, called active from +8 up or from −8 down
[9] = viability profiling in RPMI8226 myeloma cells – cell-based, resazurin fluorescence, basal, 24 h, PK04 Diversity Set, profiling panel (AID 1180); details: higher = more signal;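 note: RPMI8826 multiple myeloma cell line at 5000 cells per well; test concentration not given here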
[10] = molecular target: E3 ubiquitin-protein ligase XIAP (Homo sapiens) (UniProt P98170); assay: small molecules binding XIAP protein – biophysical, small-molecule microarray, fluorescence 635 nm, primary screen (AID 1181); details: higher = more signal;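 note: score merges 667 nm emission and signal to noise over triplicate slides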
E3 ubiquitin-protein ligase XIAP (Homo sapiens), sequence (P98170 whole entry, looked up): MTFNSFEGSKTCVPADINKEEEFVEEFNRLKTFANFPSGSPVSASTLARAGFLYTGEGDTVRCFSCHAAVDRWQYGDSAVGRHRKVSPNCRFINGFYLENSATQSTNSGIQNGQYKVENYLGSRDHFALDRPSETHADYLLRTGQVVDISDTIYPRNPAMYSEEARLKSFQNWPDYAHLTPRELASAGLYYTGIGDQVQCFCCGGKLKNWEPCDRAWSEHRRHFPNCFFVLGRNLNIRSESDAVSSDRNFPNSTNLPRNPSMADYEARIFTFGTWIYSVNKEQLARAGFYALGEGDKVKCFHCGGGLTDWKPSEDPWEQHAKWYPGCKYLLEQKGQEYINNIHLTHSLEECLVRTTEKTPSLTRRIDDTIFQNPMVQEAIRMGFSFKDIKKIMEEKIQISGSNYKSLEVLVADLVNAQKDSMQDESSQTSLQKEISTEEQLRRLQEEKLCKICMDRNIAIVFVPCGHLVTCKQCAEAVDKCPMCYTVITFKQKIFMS

Dihydroorotate dehydrogenase (quinone), mitochondrial (Plasmodium falciparum (isolate 3D7)), sequence (Q08210 whole entry, looked up): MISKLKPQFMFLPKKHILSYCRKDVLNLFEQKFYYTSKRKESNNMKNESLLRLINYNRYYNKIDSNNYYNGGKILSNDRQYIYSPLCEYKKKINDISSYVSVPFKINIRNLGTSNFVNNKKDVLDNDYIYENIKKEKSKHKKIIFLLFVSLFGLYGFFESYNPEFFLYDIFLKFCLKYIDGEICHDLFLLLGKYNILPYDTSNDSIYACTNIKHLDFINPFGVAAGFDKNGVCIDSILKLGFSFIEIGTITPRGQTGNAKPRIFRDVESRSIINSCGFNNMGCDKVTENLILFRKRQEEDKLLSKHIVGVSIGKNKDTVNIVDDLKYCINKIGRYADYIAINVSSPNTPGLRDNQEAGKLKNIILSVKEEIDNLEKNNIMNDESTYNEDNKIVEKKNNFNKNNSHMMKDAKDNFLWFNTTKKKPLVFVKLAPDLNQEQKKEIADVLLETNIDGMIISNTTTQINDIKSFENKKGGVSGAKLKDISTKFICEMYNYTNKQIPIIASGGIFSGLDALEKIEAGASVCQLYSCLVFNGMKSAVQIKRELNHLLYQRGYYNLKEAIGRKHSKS

Structure (SMILES) | z-score [1] | z-score [2] | z-score [3] | composite z-score [4] | z-score [5] | z-score [6] | z-score [7] | z-score [8] | z-score [9] | composite z-score [10]
C[C@]1(C(=O)NCCN2CCOCC2)c2ccccc2C(=O)N(Cc2cc(F)cc(C(F)(F)F)c2)[C@H]1c1ccc(CO)cc1 | -0.0395 | 0.375 (inactive) | -0.464 (inactive) | 0.376 (inactive) | 0.664 (inactive) | 0.0645 (inactive) | 1 (inactive) | 1.67 (inactive) | 0.0794 | -0.116
O=C(NCC(O)CO)[C@@]1(CCS(=O)(=O)c2ccccc2)COC(c2ccc(OCCCO)cc2)=N1 (stereo not given in full) | 0.114 | 0.452 (inactive) | -0.169 (inactive) | 0.699 (inactive) | -0.043 (inactive) | 1.29 (inactive) | 0.243 (inactive) | -0.135 (inactive) | -0.159 | -0.0332
C[C@]1(C(=O)O)c2ccccc2C(=O)N(Cc2ccc(OC(F)(F)F)cc2)[C@H]1c1ccc(CO)cc1 | 0.0448 | -0.847 (inactive) | 0.0944 (inactive) | -0.295 (inactive) | 0.0993 (inactive) | -0.475 (inactive) | 0.248 (inactive) | -0.0775 (inactive) | 0.441 | 0.265
CCCC=C(CCC)[C@@H](NC(=O)CCc1ccccc1)c1ccc(C(F)(F)F)cc1 | 0.561 | -0.357 (inactive) | -0.407 (inactive) | -1.39 (inactive) | 0.0944 (inactive) | 0.439 (inactive) | 0.0152 (inactive) | -0.0054 (inactive) | -0.581 | 0.0734
COC(=O)C1=CC(CCCO)=CC(C)N(Cc2cccc(OC(F)(F)F)c2)C=C1C(=O)OC (stereo not given) | 0.0252 | -1.78 (inactive) | -0.0934 (inactive) | -2.73 (inactive) | 0.227 (inactive) | 0.0728 (inactive) | 1.38 (inactive) | 1.21 (inactive) | -0.123 | 0.365
O=C1OCC=C[C@H]2OC34C=CCN(c5ccc6ccccc6c5)C(=O)[C@H]3N(CCCCCO)C(=O)[C@@H]4[C@@H]12 (stereo not given in full) | -0.658 | -0.459 (inactive) | -0.818 (inactive) | 0.28 (inactive) | -0.634 (inactive) | 0.176 (inactive) | -1.19 (inactive) | -1.3 (inactive) | -0.887 | -0.0286
Cc1ccc(F)cc1S(=O)(=O)N[C@@H]1CCN(Cc2cccc3[nH]ccc23)C1 | -0.921 | -2.03 (inactive) | -0.182 (inactive) | 0.31 (inactive) | 0.343 (inactive) | -0.367 (inactive) | -0.429 (inactive) | -1.32 (inactive) | -0.504 | -0.02
COC(=O)C1=CC(CCCO)=CC(c2ccc(CN3CCCC3)cc2)N(Cc2cc3c(cc2Br)OCO3)C=C1C(=O)OC (stereo not given) | 0.3 | 0.0793 (inactive) | -0.119 (inactive) | 0.214 (inactive) | 0.214 (inactive) | 0.73 (inactive) | 0.463 (inactive) | 0.67 (inactive) | -0.0377 | -0.0102
[N-]=[N+]=NCc1ccccc1[C@H]1OC(c2ccc(OCCCO)cc2)=N[C@@]1(Cc1ccccc1)C(=O)NCCN1CCOCC1 | 0.292 | -1.62 (inactive) | -0.206 (inactive) | -0.905 (inactive) | 1.26 (inactive) | -0.557 (inactive) | 2.89 (inactive) | 0.763 (inactive) | 0.16 | 0.785
COCCOC(=O)N1C(=O)[C@@]2(c3cc(C#CCC(C(=O)OC)C(=O)OC)ccc31)[C@H](c1ccc(OCCO)cc1)N1[C@H](c3ccccc3)[C@H](c3ccccc3)OC(=O)[C@H]1[C@@H]2C(=O)Nc1nc2ccccc2s1 | 1.13 | 1.05 (inactive) | 0.814 (inactive) | -1.53 (inactive) | 3.58 (inactive) | 3.24 (inactive) | 1.18 (inactive) | 0.901 (inactive) | -1.15 | 0.0506
O=C1C2C=CC(C(O)c3ccc(I)cc3)N(Nc3ccccc3)C2C(=O)N1c1ccccc1 (stereo not given) | -1.04 | -2.16 (inactive) | -1.38 (inactive) | 0.45 (inactive) | 1.58 (inactive) | -0.208 (inactive) | -1.07 (inactive) | -0.28 (inactive) | -0.312 | 0.162
CCOC(=O)C1=CCC(c2ccccc2)N(S(=O)(=O)c2ccc([N+](=O)[O-])cc2)C1 (stereo not given) | 0.21 | 1.36 (inactive) | -1.12 (inactive) | 0.243 (inactive) | -0.0196 (inactive) | 0.993 (inactive) | -0.495 (inactive) | 0.0062 (inactive) | -0.927 | -0.113
CO[C@H]1O[C@H](CO)[C@@H](OC(=O)Nc2ccc(C#N)cc2)[C@@H]2OC(=O)[C@H](Cc3cccc(Br)c3)C/C=C/C[C@@H](Cc3cccc(Br)c3)C(=O)O[C@@H]12 | -1.39 | -0.253 (inactive) | -3.14 (inactive) | -0.631 (inactive) | 1.23 (inactive) | 0.99 (inactive) | 0.295 (inactive) | 0.432 (inactive) | -2.37 | -0.355
CN1C(=O)C2C=CC(C(O)c3ccc(F)cc3)N(NC(=O)OC(C)(C)C)C2C1=O (stereo not given) | -1.37 | 1.18 (inactive) | -0.67 (inactive) | 0.929 (inactive) | 0.503 (inactive) | 1.09 (inactive) | -0.592 (inactive) | -0.764 (inactive) | -1.37 | 0.171
CCCC=C(CCC)[C@@H](NS(=O)(=O)c1cccc2cccnc12)c1ccc(-c2ccccc2)cc1 | 1.15 | 0.928 (inactive) | 1.02 (inactive) | -0.0926 (inactive) | -0.787 (inactive) | 0.52 (inactive) | -0.24 (inactive) | -0.342 (inactive) | 1.27 | 0.072
CCCCC(=C=CC[C@H](O)c1ccc(OCCO)cc1)C[C@H](O)COCc1ccccc1 | -0.0002 | -1.36 (inactive) | 0.0233 (inactive) | -0.624 (inactive) | 0.0964 (inactive) | 0.556 (inactive) | 1.05 (inactive) | 0.529 (inactive) | 0.676 | 0.0122
CCCCCN1CC=CC23O[C@@H]4C=CCOC(=O)[C@@H]4[C@H]2C(=O)N(CCO)[C@@H]3C1=O (stereo not given in full) | 0.815 | 0.201 (inactive) | 0.0974 (inactive) | -0.693 (inactive) | 0.398 (inactive) | -0.454 (inactive) | -0.0666 (inactive) | -0.193 (inactive) | 0.229 | 0.307
NCCCCCNC(=O)[C@@H]1C[C@@H]2C(=O)N3CCC[C@H]3C(=O)N2[C@@H]1c1ccc(O)cc1 | -0.448 | 0.2 (inactive) | 0.422 (inactive) | 0.509 (inactive) | -0.102 (inactive) | 0.801 (inactive) | -0.281 (inactive) | -0.107 (inactive) | 0.272 | -0.0663
O=C1OCCC=C[C@H]2OC34C=CCN(c5ccc(Cl)cc5)C(=O)[C@H]3N(CCCCCCO)C(=O)[C@@H]4C12 (stereo not given in full) | 0.546 | -0.247 (inactive) | 1.35 (inactive) | -0.477 (inactive) | -0.786 (inactive) | 0.311 (inactive) | 1.38 (inactive) | 1.74 (inactive) | 1.23 | -0.474
CC(C)(C)OC(=O)CC[C@]12N=C(c3ccc(OCCCO)cc3)O[C@H]1c1ccccc1N(Cc1ccccc1)C2=O | 0.851 | 0.342 (inactive) | -0.922 (inactive) | -0.316 (inactive) | 0.95 (inactive) | 2.29 (inactive) | 1.1 (inactive) | 0.124 (inactive) | -1.55 | 0.0968
CCOC(=O)C1=C[C@@H](C(C)(C)C)N(S(=O)(=O)c2ccc(C)cc2)[C@H]1c1cccc(Cl)c1 | -0.594 | 2.15 (inactive) | -1.66 (inactive) | 1.08 (inactive) | 0.16 (inactive) | 2.81 (inactive) | -0.326 (inactive) | -0.104 (inactive) | -3.41 | -0.0994
CN1C(=O)C2C=CC(C(O)c3cc(C(F)(F)F)cc(C(F)(F)F)c3)N(Nc3ccccc3)C2C1=O (stereo not given) | -0.0075 | -2.64 (inactive) | -0.18 (inactive) | -0.274 (inactive) | 0.214 (inactive) | -0.478 (inactive) | -0.732 (inactive) | -0.556 (inactive) | 0.298 | 0.0641
COCCOC(=O)N1C(=O)[C@@]2(c3cc(C#CC4=CCCCC4)ccc31)[C@H](C(=O)N1CCCCCCC1)[C@H]1C(=O)O[C@H](c3ccccc3)[C@H](c3ccccc3)N1[C@@H]2c1ccc(OCCO)cc1 | 0.111 | -0.145 (inactive) | -0.341 (inactive) | -1.9 (inactive) | 2.26 (inactive) | 1.16 (inactive) | -0.427 (inactive) | -0.311 (inactive) | 0.169 | 0.144
C=C[C@@H](C)[C@H](O)c1ccc(OCCO)cc1 | 0.0075 | -0.731 (inactive) | 0.088 (inactive) | -0.445 (inactive) | 0.0852 (inactive) | 0.164 (inactive) | 1.02 (inactive) | 0.856 (inactive) | -0.127 | -0.184
CC(C)C(CO)N1C(=O)[C@@H]2[C@H]3C(=O)OCC=C[C@H]3OC23C=CCN(C(C)(C)C)C(=O)[C@@H]13 (stereo not given in full) | -0.341 | 0.542 (inactive) | -0.763 (inactive) | 0.648 (inactive) | 0.137 (inactive) | 1.18 (inactive) | -0.804 (inactive) | -0.854 (inactive) | -0.941 | -0.156
[N-]=[N+]=Nc1ccccc1C[C@@]1(C(=O)O)N=C(c2ccc(OCCCO)cc2)O[C@@H]1c1ccccc1N=[N+]=[N-] | 0.628 | -2.04 (inactive) | -0.988 (inactive) | -0.435 (inactive) | 0.879 (inactive) | -1.23 (inactive) | -0.258 (inactive) | -0.69 (inactive) | -0.955 | -0.0374
